The list is not random: actives were taken first. Their share in the collection is about 6.7%.
KB-3-1 cytotox = KB-3-1 parental cell cytotoxicity; KB-3-1 viability, CellTiter-Glo ATP luminescence, 72 h; Potency, µM (titrated, usually from 46.1 µM), most hits filed as cytotoxic; 400,000 compounds, 1.4% hits; AID 1347075; further: on the % scale 0 is the no-effect control and ±100 the full control effect; nearly all actives have a fitted effect of over 60% in size
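KB-3-1 parental drug-naive adenocarcinoma cells in DMEM/10% FBS, incubated 72 h at 37 C with pin-transferred compounds across a concentration series. Viability by CellTiter-Glo luminescence; concentration-response curves fitted after normalization.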
PINK1 modulator = changes PINK1 expression. AID 624263. Potency, µM (doses to about 76.6 µM), for the others: at the highest dose activation (PINK1 increase), most hits filed as activators. PINK1 immunofluorescence, high-content cytometry, 24 h. 410,000 compounds, 0.2% hits; active means well fitted activation curve with a large enough effect; inconclusive means small, poorly fitted or top-dose-only effect; cell line not stated here; further: % of control where 0% means no effect; nearly all actives have a fitted effect of over 65% in size
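Readout is PINK1 immunofluorescence, quantified alongside mitochondrial, cell and nuclear markers by laser-scanning microplate cytometry. Cells from a stable line were exposed to compound titrations (5 concentrations) for 24 hours, with CCCP controls.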
SW480 rerep = induces DNA re-replication in SW480 colon adenocarcinoma cells. SW480 DNA re-replication, Hoechst DNA content imaging, 48 h. 340,000 compounds, 1.8% hits. Potency, µM (doses to about 46.1 µM), for inactives: top-dose re-replication activation, most hits filed as activators. AID 624297; further: % of control where 0% means no effect; nearly all actives have a fitted effect of over 55% in size
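250 cells/well; 23 nL cpd via pin tool; 48 hr, 37 C, 5% CO2; Hoechst 40 min; imager read of total nuclear intensity, ex 405/em 500-530 nm.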
MCF10A rerep = inducers of DNA re-replication in MCF 10A breast cells. Potency, µM (series often up to 46.1 µM), for the others: at the top dose activity, positive = re-replication, actives largely listed as activators. MCF 10A DNA re-replication, Hoechst nuclear intensity, 48 h. 350,000 compounds, 2.9% hits; further: % of control where 0% means no effect; nearly all actives have a fitted effect of over 50% in size
KB-V1 MDR tox = KB-V1 MDR subline cytotoxicity; AID 1347076; KB-V1 MDR cells viability, CellTiter-Glo, 72 h; Potency, µM (doses to about 46.1 µM), most hits filed as cytotoxic; 400,000 compounds, 3.4% hits; further: on the % scale 0 is the no-effect control and ±100 the full control effect; nearly all actives have a fitted effect of over 60% in size
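Drug-selected KB-V1 cells, grown in DMEM lacking phenol red with 10% FBS, receive compound titrations; after three days at 37 degrees C, surviving cell ATP is quantified by CellTiter-Glo luminescence and responses normalized and curve-fitted.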
Numbers without * were called inactive; i = inactive; ? = inconclusive; nt = not tested or not shown; [ ] = remark or other dose. Unless noted, the call rests on the fitted dose curve; in most records, active means well fitted curve in the direction sought with a large enough effect; inconclusive means small, poorly fitted or top-dose-only effect, or another doubt; inactive means no such curve, though single readings can be large; an effect the other way counts as inactive or inconclusive. Potency means the concentration at half of the fitted maximal effect.

SMILES	KB-3-1 cytotox	PINK1 modulator	SW480 rerep	MCF10A rerep	KB-V1 MDR tox
Cc1cc(N2CCN(C)CC2)nc2ccc(NC(=O)Nc3cccc(Cl)c3)cc12	i	-1.5%	nt	nt	i
COc1ccc(-c2ccc(C(=O)Nc3ccc(NC(C)=O)cc3)c3occc23)c(C)c1	i	12.9%	nt	nt	i
CN(C)CCCN(C(=O)CCc1ccccc1)c1nc2c(F)cccc2s1	i	-5.1%	20.1%	1.9%	i
O=C(NCC1CCCO1)c1cc2n(n1)C(C(F)(F)F)CC(c1ccc(Br)cc1)N2 (configuration not stated)	i	-16.5%[38.3 µM]	0.2%	8.3%	8.2µM*
CS(=O)(=O)N(CC(=O)N1CCCC1)c1ccc(OCc2ccccc2)cc1	?	-0.2%[38.3 µM]	0.9%	-1.1%	14.6µM*
Nc1[nH]c(N=NC(=O)c2ccccc2O)c2ccccc12	?	-0.7%	?	?	20.6µM*
CCN1CCN(CC(=O)Nc2ccc(Cl)c(S(=O)(=O)N(C)C)c2)CC1	i	0.1%	-22.0%	-0.4%	i
O=C(O)c1cccc(N2C(=O)c3ccc(C(=O)c4cccc([N+](=O)[O-])c4)cc3C2=O)c1	i	0.1%	-4.9%	1.8%	i
Cc1cccc(NC(=O)c2cccc(S(=O)(=O)Nc3c(C)n(C)n(-c4ccccc4)c3=O)c2)c1	i	0.7%	-1.9%	0.5%	14.6µM*
Cc1ccc(C)c(NC(=O)c2cc(-c3ccccc3)nn2-c2ccccc2)c1	i	1.8%	?	?	i
CC(=O)c1ccc(-c2ccc3c4c(ccc3c2)OC(CNC(=O)[C@@H]2CCCN2C(C)=O)C4)s1 (some centres not stated)	nt	0.2%	nt	nt	nt
Cc1cc(N(C)C)c(C)cc1/C=C/c1ccnc2ccccc12	2.91µM*	nt	nt	nt	6.51µM*
O=C(Cn1c(=O)n(Cc2ccccc2)c(=O)c2sc3ccccc3c21)Nc1ccc(F)cc1	i	7.3%	nt	nt	i
Cc1ccc(S(=O)(=O)N2CCN(c3ncnc4scc(-c5ccccc5)c34)CC2)cc1	?	1.0%	3.1%	?	7.31µM*
CCN1C/C(=C/c2ccc(N3CCOCC3)cc2)C(=O)/C(=C/c2ccc(N3CCOCC3)cc2)C1	?	3.5%	16.4µM*	23.1µM*	18.4µM*
O=Cc1ccc(Sc2nnc(-c3ccccc3)o2)c([N+](=O)[O-])c1	?	-2.5%[38.3 µM]	?	2.91µM*	?
N#Cc1ccc(CN2CCCC3(CCN(C(=O)c4ccncc4)CC3)C2)cc1	nt	0.4%	nt	nt	nt
COc1ccc(-c2nn(-c3ccccc3)cc2/C=C/C(=O)OCC(=O)Nc2ccccc2C#N)cc1	?	16.5%	1.3%	14.6µM*	?
CN1CCN(C(c2ccc(F)cc2)c2nnnn2Cc2cccs2)CC1 (configuration not stated)	i	-1.7%	-0.9%[9.22 µM]	?	i
Cc1ccc(NC(=S)NC(=O)c2ccc(-c3ccc(Cl)cc3)o2)c(O)c1	?	3.3%	7.4%	?	?
COC(=O)c1sc2ccccc2c1-n1cccc1C(=O)C(=O)Nc1ccc(OC)cc1	5.8µM*	6.0%	-5.2%	28.3%	8.2µM*
Cc1cc(-c2ccnc(-n3ncc(C(=O)NCC4COCCO4)c3C)n2)c(C)s1 (configuration not stated)	nt	7.4%	nt	nt	nt
O=C(Nc1ccc(CN2CCOCC2)cc1)c1ccc(Cl)cc1	?	0.4%	-10.3%	14.1%	9.2µM*
O=C(Nc1ccccc1N1CCCC1)c1cc(Cl)ccc1Cl	i	0.5%	6.9%	17.4%	i
CSc1ccc(-c2ccc3c(c2)CC(CNC(=O)Cn2nc(C)nc2C)O3)cc1 (configuration not stated)	nt	0.2%	nt	nt	nt
SMILES	KB-3-1 cytotox	PINK1 modulator	SW480 rerep	MCF10A rerep	KB-V1 MDR tox
CCS(=O)(=O)c1c([N+](=O)[O-])ncn1C	i	1.5%	?	11.6µM*	i
COc1ccc(-c2cc3c(c4c2ccn4C)C2CCC3C2)cc1OC (configuration not stated)	i	?	nt	nt	i
CC(C)(C)c1ccc(/C=N/Nc2nncn2N)cc1	i	0.8%	25.7%	11.6µM*	i
CN1CCN(c2nc(-c3ccccc3)nc(-c3ccccc3)c2C#N)CC1	i	0.5%	1.0%	?	i
OCCCNc1ncnc2sc(-c3ccccc3)cc12	i	0.9%	?	12.7%	i
CSCC[C@H](NC(=O)c1cc2c([nH]c3ccccc32)c(-c2ccccc2)n1)C(=O)O	i	0.4%	23.1µM*	0.1%	i
CCCCOc1nnc(-c2ccc(OCC)cc2)c2ccccc12	i	2.3%	nt	nt	i
N#Cc1c(NC(=O)c2cc(C3CC3)on2)sc2c1CCC2	13µM*	5.1%	20.6µM*	3.26µM*	i
COc1ccc(CN2C[C@H](Sc3nc4ccccc4[nH]3)C[C@H]2C(=O)N(C)C)c2ccccc12	nt	0.9%	nt	nt	nt
CCCCc1c(-c2ccccc2OC)ncn1CCc1cccc(OC)c1	?	?	nt	nt	11.6µM*
O=C(COc1cccc2c1CCN(Cc1ccccc1)C2=O)NCc1ccco1	i	1.6%	0.2%	-2.0%	i
CCN(CC)CCn1c2ccccc2c2cnc(N=CN(C)C)c(C#N)c21	?	-1.9%	5.0%	20.6µM*	?
CC1(C)CCC(c2ccc(Cl)cc2)=C(CN2CCN(c3ccc(C(=O)NS(=O)(=O)c4ccc(N[C@H](CCN5CCOCC5)CSc5ccccc5)c(S(=O)(=O)C(F)(F)F)c4)cc3)CC2)C1	i	0.5%	nt	nt	i
CCCCC(=O)NC(c1ccccc1)c1ccc2cccnc2c1O (configuration not stated)	?	1.3%	0.517µM*	?	13µM*
COc1cc(NCCCn2ccc(NC(=O)OCc3ccccc3)nc2=O)cc(OC)c1OC	i	0.0%	-5.2%	-3.1%	i
CCc1ccc(NC(=S)NC2CC3CCCC(C2)N3Cc2cccs2)cc1 (configuration not stated)	i	nt	14.6µM*	0.0%	18.4µM*
CC(=O)c1ccc(NC(=O)Cn2ncc3c4ccccc4n(Cc4ccccc4)c3c2=O)cc1	i	6.4%	nt	nt	i
CCn1cc(CN(C)C(=O)/C=C/c2ccc([N+](=O)[O-])cc2)c(C)n1	i	0.4%	-3.7%	-0.5%	18.4µM*
CSCCC(NS(=O)(=O)c1cccs1)C(=O)NCc1ccccc1 (configuration not stated)	i	-1.0%	-1.8%	-35.6%	i
Cc1ccc(S(=O)(=O)N2CC3(C)CN(S(=O)(=O)c4ccc(C)cc4)CC(C)(C2)C3=O)cc1	i	?	7.2%	5.8%	0.731µM*
CCOc1ccc(OCC)c(NS(=O)(=O)c2ccc(-c3coc(C)n3)cc2)c1	nt	1.2%	nt	nt	nt
Cc1ccc(S(=O)(=O)N2CCN(c3ncnc4sccc34)CC2)cc1C	?	-1.9%	7.7%	?	5.17µM*
O=C1C2=C(Nc3ccccc3SC2c2ccc(C(F)(F)F)cc2)c2ccccc21 (configuration not stated)	?	?	nt	nt	16.4µM*
